Hits are enriched below; roughly 8.1% of the tested compounds scored in any of these assays.
KB-3-1 cytotox: KB-3-1 parental cell cytotoxicity; AID 1347075; KB-3-1 viability, CellTiter-Glo ATP luminescence, 72 h; Potency, µM (series often up to 46.1 µM), hits mostly cytotoxic; 400,000 compounds, 1.4% hits; further: on the % scale 0 is the no-effect control and ±100 the full control effect; nearly all actives have a fitted effect of over 60% in size
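Cytotoxicity measured as CellTiter-Glo luminescence after 72 h at 37 C. Compound titrations were pinned onto drug-naive KB-3-1 parental adenocarcinoma cells grown in DMEM with 10% FBS, and normalized data fitted to concentration-response curves.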
MCF10A rerep: DNA re-replication induction in MCF 10a cells; MCF 10A DNA re-replication, Hoechst nuclear intensity, 48 h; Potency, µM (highest dose often 46.1 µM), inactives show at the highest dose activity, positive = re-replication, usual class: activators; 350,000 compounds, 2.9% hits; AID 624296; further: % of control where 0% means no effect; nearly all actives have a fitted effect of over 50% in size
KB-V1 MDR tox: KB-V1 MDR subline cytotoxicity. Potency, µM (top dose mostly 46.1 µM), actives largely listed as cytotoxic. KB-V1 MDR cells viability, CellTiter-Glo, 72 h. 400,000 compounds, 3.4% hits; further: on the % scale 0 is the no-effect control and ±100 the full control effect; nearly all actives have a fitted effect of over 60% in size
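Following 72 h at 37 degrees C with compound, KB-V1 cell viability was read by CellTiter-Glo luminescence, medium being phenol-red-free DMEM plus 10% FBS; concentration-response parameters came from normalized, curve-fitted qHTS data.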
SW480 rerep: induces DNA re-replication in SW480 colon adenocarcinoma cells; SW480 DNA re-replication, Hoechst DNA content imaging, 48 h; Potency, µM (titrated, usually from 46.1 µM), for inactives: at the top dose re-replication activation, most hits filed as activators; 340,000 compounds, 1.8% hits; AID 624297; further: % of control where 0% means no effect; nearly all actives have a fitted effect of over 55% in size
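First, 250 cells per well were seeded. Next, compound or vehicle (23 nL) was pinned in, plates sat 48 hr at 37 C. Finally Hoechst was added for 40 min before fluorescence scanning.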
ELG1 DNA repair: inhibitors of ELG1-dependent DNA repair in HEK293T cells; HEK293T ELG1-luciferase reporter, luminescence, 16 h; DNA damage induced by 5-fluorouridine; Potency, µM (doses to about 46.1 µM), inactives show at the top dose activity change, negative = inhibition, hits mostly inhibitors; 330,000 compounds, 2.3% hits; further: on the % scale 0 is the no-effect control and ±100 the full control effect; nearly all actives have a fitted effect of over 55% in size
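Overnight (16 hr) co-exposure of 2,000 cells/well to 5-fluorouridine and compound at 37 °C preceded detection. Luciferase was quantified via ONE-Glo luminescence; loss of signal denotes inhibition.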
Numbers without * were called inactive; i = inactive; ? = inconclusive; nt = no result shown; [ ] = remark or other dose. The call rests on the fitted dose curve; in most records, active means well fitted curve in the direction sought with a large enough effect; inconclusive means small, poorly fitted or top-dose-only effect, or another doubt; inactive means no such curve, though single readings can be large; an effect the other way counts as inactive or inconclusive. Potency means the concentration at half of the fitted maximal effect.

SMILES	KB-3-1 cytotox	MCF10A rerep	KB-V1 MDR tox	SW480 rerep	ELG1 DNA repair
CC1CCCN(CCCNC(=O)c2coc3nc4ccccc4nc23)C1 (stereo not drawn)	i	21%	?	-5%	6%
Cc1ccc(S(=O)(=O)Nc2ccc3cn[nH]c3c2)cc1C	i	11%	i	3%	-20%
N#Cc1c2ccc(O)cc2n2ccccc12	i	?	i	?	4.1µM*
Cc1cnc(NC(=O)CSc2ncc(-c3ccccc3)n2Cc2ccco2)s1	i	?	21µM*	2%	?
COc1ccc(C2CC(=O)Oc3c(C(C)C)ccc(C)c32)cc1 (stereo not drawn)	?	?	?	?	-4%
Cc1ccc(-c2cc(C(=O)NCc3cccnc3)no2)cc1	i	2%	16µM*	-4%	?
C=CCNc1nc2cc(-c3ccccc3C)sc2c(=O)n1C	21µM*	nt	?	nt	nt
Cc1ccc(-n2nc(C)c3c(-c4cccs4)c(C#N)c(N)nc32)cc1	i	8.2µM*	?	?	13µM*
CCC(=O)Oc1ccc(C(=O)Nc2ccc3c(c2)C(=O)N(C2CCCCC2)C3=O)cc1	?	23µM*	?	?	?
CCOC(=O)c1sc(Nc2nc3c(OC)cccc3s2)cc1C	i	23µM*	?	?	?
O=c1[nH]c(-c2ccccn2)nc(C(F)(F)F)c1Br	?	18µM*	i	10µM*	9%
CCc1cccc(C)c1NC(=O)CN(C)Cc1ccccc1F	?	17%	21µM*	0%	-7%
COc1ccccc1NC(=O)C(NC(=O)c1ccc(C)cc1)c1ccccc1 (stereo not drawn)	i	-10%	i	16%	-17%
Cc1ccccc1NS(=O)(=O)c1cccc(-c2nnc(-c3ccccc3)o2)c1	i	14%	i	-18%	?
C=CCc1ccc(OCC(O)CN2CCCCC2)c(OC)c1 (stereo not drawn)	i	3%	i	-1%	-5%
Cc1cc(C)nc(NC(=O)/C=C/c2ccccc2Cl)c1	i	-23%	?	-2%	?
Cn1c(CNC(=O)c2cccs2)nnc1SCC(=O)Nc1ccc(Cl)cc1	i	0%	i	-11%	0%
COc1cccc(-c2cc(NC=O)c3ncc(-c4ccc(OC)c(OC)c4)n3c2)c1	13µM*	nt	15µM*	nt	nt
Cc1ccccc1C(=O)Nc1ccc(S(=O)(=O)N2CCN(C)CC2)cc1	i	1%	i	8%	14%
Cc1ccc(S(=O)(=O)NCCC(=O)Nc2ccc(Cl)c(Cl)c2)cc1C	i	16%	?	0%	-9%
O=C(c1ccc(NS(=O)(=O)c2ccc(Cl)cc2)cc1)N1CCOCC1	i	-4%	i	?	-7%
COc1ccc(O)c(C(=O)CC(=O)c2ccccc2C)c1	?	?	?	21µM*	?
CCCN(CCC)C(=O)Nc1ccc(F)cc1F	i	-2%	?	-2%	-9%
CCC(=O)N(C1=C(NC)C(=O)c2ccccc2C1=O)C(C)C	2.6µM*	5.8µM*	?	?	?
CN1c2ccccc2C(C)(C)C12C=Nc1c(cc(N3CCOCC3)c3ccccc13)O2 (stereo not drawn)	?	7.3µM*	i	21µM*	-4%
SMILES	KB-3-1 cytotox	MCF10A rerep	KB-V1 MDR tox	SW480 rerep	ELG1 DNA repair
Oc1ccc(Nc2nc(NCC3CCCO3)c3ccccc3n2)cc1 (stereo not drawn)	i	?	i	14%	-9%
CCOc1cc(C)c(Cl)cc1S(=O)(=O)NCc1ccc2c(c1)OCO2	?	?	13µM*	?	-22%
Cc1c(C(=O)N2CCN(c3ccccn3)CC2)oc2c1C(=O)CC(C)(C)C2	i	-1%	i	-16%	?
Cc1nc(SCC(=O)NC(C)c2ccccc2)c2oc3ccccc3c2n1 (stereo not drawn)	i	?	5.2µM*	1%	0%
O=C(N/N=C/C(Cl)=C/c1ccc([N+](=O)[O-])cc1)C(=O)Nc1ccc(C(=O)O)cc1	i	?	i	?	32%
O=C(COc1cccc2c1CCN(Cc1ccccc1)C2=O)N1CCCCC1	i	?	?	?	?
O=C(N/N=C/c1ccc2cccc(OCc3ccccc3)c2n1)c1ccc(Br)cc1	i	?	?	14%	16µM*
CC(C)Cn1c(SCC(=O)N2CCCc3ccccc32)nc2ccccc2c1=O	i	21µM*	?	?	?
Cc1ccccc1NC1=NC2(CCCC2)N=C(N)N1	?	?	?	-6%	-6%
CCCCOC(=O)Nc1ccc(S(=O)(=O)Nc2ccc([N+](=O)[O-])cc2)cc1	i	15%	21µM*	?	16%
CCN(CC)c1ccc(C2Nc3ccccc3-c3cc(C)nn32)cc1 (stereo not drawn)	i	nt	i	nt	nt
CCOc1cc(N2CCOCC2)c(OCC)cc1NC(=O)c1cnccn1	?	0%	i	0%	10µM*
O=c1c2c(-c3ccccc3)csc2nc2c3ccccc3c(NCCN3CCOCC3)nn12	i	9.2µM*	21µM*	?	8%
CCOC(=O)N1CCC(NC(=O)c2cc(S(=O)(=O)N3CCOCC3)ccc2F)CC1	i	-3%	i	-4%	-3%
CCOc1ccc(NC(=O)c2cc(=O)[nH]c3ccccc23)cc1	i	?	i	-2%	9%
c1c2c(cc3sc(N4CCOCC4)nc13)OCO2	i	25%	i	-8%	?
O=C(CSc1nc(N2CCCCC2)nc(N2CCCCC2)n1)N1CCN(c2ccccc2)CC1	?	2%	16µM*	-5%	?
Nc1nc(NCc2ccco2)nc(N2CCCC2)c1[N+](=O)[O-]	i	0%	?	-55%	6%
CCOc1ccc(-n2cnnn2)cc1S(=O)(=O)Nc1c(C)cccc1C	i	-15%	?	8%	7%
C=CCC1Cc2c(Br)cccc2C(CC=C)N1 (stereo not drawn)	i	0.92µM*	i	-24%	-8%
O=C1c2ccccc2C(=O)N1CCCCN(C(=O)c1cc2ccccc2oc1=O)c1ccc(Cl)cc1	i	0%	i	-4%	23µM*
COc1cc2nc(=S)n3[nH]c(COc4ccccc4C)nc3c2cc1OC	?	12%	0.92µM*	-5%	?

Assay outcomes from PubChem BioAssay.
